The structures appear in SMILES notation. Results filed as inconclusive are left out. A number with no mark means an inactive call. Calls of active or inactive are those of the source. Calls come from the whole dose curve; as a rule, active = well fitted curve in the direction sought with a large enough effect; inconclusive = small, poorly fitted or top-dose-only effect, or another doubt; inactive = no such curve, though single readings can be large; an effect the other way counts as inactive or inconclusive.

The target in the first assay is Rap guanine nucleotide exchange factor 4 (Homo sapiens) (UniProt Q8WZA2). The assay can be described thus: Confirmatory qHTS for antagonist of cAMP-regulated guanine nucleotide exchange factor 4 (EPAC2) (AID 1645885). Note: % is set by controls: 0 for no effect and ±100 for the full control effect; nearly all actives have a fitted effect of over 25% in size. The note with it: EPAC2 Rap1B-BODIPY-GDP exchange fluorescence, biochemical; series mostly up to 114 µM; activity change, negative = inhibition: at the top concentration. In general terms: Quantitative high-throughput screening tests each substance at several concentrations.
Chain of Rap guanine nucleotide exchange factor 4 (Homo sapiens) (Q8WZA2 whole entry, looked up): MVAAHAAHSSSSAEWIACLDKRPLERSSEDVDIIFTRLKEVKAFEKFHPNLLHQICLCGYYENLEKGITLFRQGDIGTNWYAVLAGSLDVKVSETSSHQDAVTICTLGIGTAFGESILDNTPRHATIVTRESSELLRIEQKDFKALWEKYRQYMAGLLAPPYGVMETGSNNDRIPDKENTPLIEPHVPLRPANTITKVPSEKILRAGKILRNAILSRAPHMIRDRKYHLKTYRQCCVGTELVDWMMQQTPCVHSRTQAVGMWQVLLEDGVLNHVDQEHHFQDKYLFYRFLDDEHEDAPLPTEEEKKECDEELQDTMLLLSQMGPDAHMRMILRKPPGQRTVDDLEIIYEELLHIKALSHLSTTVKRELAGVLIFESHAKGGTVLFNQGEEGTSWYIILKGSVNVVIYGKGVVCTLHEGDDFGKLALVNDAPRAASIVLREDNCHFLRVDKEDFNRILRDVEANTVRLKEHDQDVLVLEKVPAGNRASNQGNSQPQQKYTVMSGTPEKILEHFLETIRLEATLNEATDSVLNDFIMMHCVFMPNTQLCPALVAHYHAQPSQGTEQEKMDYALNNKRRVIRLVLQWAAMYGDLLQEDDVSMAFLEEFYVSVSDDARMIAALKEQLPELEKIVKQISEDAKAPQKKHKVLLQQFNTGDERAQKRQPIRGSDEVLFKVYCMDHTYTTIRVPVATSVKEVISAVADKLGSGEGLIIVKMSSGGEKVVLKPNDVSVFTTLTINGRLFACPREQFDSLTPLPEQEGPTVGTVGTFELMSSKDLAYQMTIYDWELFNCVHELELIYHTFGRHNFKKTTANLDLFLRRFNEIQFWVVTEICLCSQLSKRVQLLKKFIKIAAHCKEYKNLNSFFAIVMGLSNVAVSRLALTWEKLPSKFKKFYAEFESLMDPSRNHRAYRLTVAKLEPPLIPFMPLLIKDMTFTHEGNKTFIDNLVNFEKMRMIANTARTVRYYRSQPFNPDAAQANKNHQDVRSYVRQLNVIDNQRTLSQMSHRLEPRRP
As for `N#C/C(=C\c1ccc(-c2ccc(Cl)c(C(=O)O)c2)o1)c1nc2ccccc2[nH]1`, the activity change, negative = inhibition is -25.6% [at 12.7 µM].
`O=C(O)c1ccccc1-c1c2cc(I)c(=O)c(I)c-2oc2c(I)c(O)c(I)cc12`: the activity change, negative = inhibition was 12.6% [at 12.7 µM].
As for `COc1ccc(NS(=O)(=O)c2ccc3c(c2)[C@H]2C=CC[C@H]2[C@@H](c2ccc(C(=O)O)cc2)N3)cc1`, the “activity change, negative = inhibition” value is -7.19%.

The target of another assay is Rap guanine nucleotide exchange factor 3 (Homo sapiens) (UniProt O95398). The assay can be described thus: Counterscreen qHTS for agonist of cAMP-regulated guanine nucleotide exchange factor 3 (EPAC1) (AID 1645889). For activation: % of control where 0% means no effect. Note: nearly all actives have a fitted effect of over 40% in size. Note: potency is the fitted concentration of half-maximal effect. The note with it: EPAC1 Rap1B-BODIPY-GDP exchange, fluorescence; series mostly up to 154 µM; activation: at the top concentration. An outline of the steps: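 Rap1B-BODIPY-GDP 250 nM + GDP 50 uM; cpds 7-pt, final 9.74 nM–152 uM (activator mode) or from 7.32 nM upwards (inhibitor mode); RT; FI 480/540 nm at 5 and 30 min, then ± cAMP, reread.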
(In general: A counterscreen serves to expose hits that act by an unwanted route or on another target.)
In the case of `N#C/C(=C\c1ccc(-c2ccc(Cl)c(C(=O)O)c2)o1)c1nc2ccccc2[nH]1`, the Potency is 79.4 µM (active).
Take `O=C(O)c1ccccc1-c1c2cc(I)c(=O)c(I)c-2oc2c(I)c(O)c(I)cc12`: the Potency is 7.08 µM (active).
On to `COc1ccc(NS(=O)(=O)c2ccc3c(c2)[C@H]2C=CC[C@H]2[C@@H](c2ccc(C(=O)O)cc2)N3)cc1`, for which the “activation” value was 9.59%.

(Values after PubChem BioAssay (NCATS).)
